According to ChEMBL document CHEMBL1157539, “Thousands of chemical starting points for antimalarial lead identification” (Nature, 2010):
Over roughly 13,000 compounds, “IFI” has its median near 4; the highest 2% begin near 17. The full list was thinned out, with the highest values kept by preference.

Experiment: GSK_TCMDC: Inhibition Frequency Index (IFI). The number of non-kinase HTS assays where a compound showed > 50 % inhibition, expressed as a percentage of the number of such assays in which the compound was tested
Type: functional

Structure (SMILES) | IFI [%]
Cc1cccc2nc(-c3ccc(-c4cccc(CNCCN5CCNCC5)c4)cc3)[nH]c12 | 6.93
COc1ccc(C(c2ccc(N(C)C)cc2)c2ccc(N(C)C)cc2)cc1 | 18.2
Fc1ccc2[nH]c(-c3ccc(-c4cccc(CN5CCN(c6ccncc6)CC5)c4)cc3)nc2c1 | 18.1
O=C(Nc1ccc(Oc2ccc(OC(F)(F)F)cc2)cc1)c1ccco1 | 5.22
CC(CN1CCN(C)CC1)C(=O)Nc1ccc(-c2cccc(-c3nc4cc(F)ccc4[nH]3)c2)cc1 (stereo not given) | 2.78
Cc1cc(Cl)c(Cl)cc1NC(=O)Nc1cccc(C(F)(F)F)c1 | 6.52
COc1cc(NC(=O)Nc2ccc(Br)cc2C(=O)Nc2ccc(Br)cc2)cc(OC)c1OC | 1.55
Clc1ccc(OCc2ccccc2)c(Cc2ccc(-c3nc4cnccc4[nH]3)o2)c1 | 12.2
COc1c(OC)c(OC)c2ccccc2c1CNCCCCCCNCc1c(OC)c(OC)c(OC)c2ccccc12 | 14.8
O=C(NC1CCN(Cc2cccc(C(F)(F)F)c2)CC1)c1ccc(-c2cccc(C(F)(F)F)c2)s1 | 12.7
COC(=O)c1ccc(CCC(C)NCC(O)c2cccc(Cl)c2)cc1 (stereo not given) | 2.88
O=C(Nc1cccc([N+](=O)[O-])c1)Nc1ccc(Cl)c(C(F)(F)F)c1 | 10
Cc1cc(=NN=Cc2cccc(Cl)c2)c2ccc(F)cc2[nH]1 | 1.49
Cc1cc(N)nc2ccc(-c3ccc(CN)cc3)cc12 | 4.83
CCCCOc1c(CNCCCCCCNCc2ccc3ccccc3c2OCCCC)ccc2ccccc12 | 16.6
CN1CCCC(CN2CCN(Cc3cccc(-c4ccc(-c5nc6ccccc6[nH]5)s4)c3)CC2)C1 (stereo not given) | 5.63
C[C@H]1CN(Cc2ccc(-c3cccc(CNC(=O)c4cccc(C(=O)c5ccc(Cl)c(Cl)c5)c4)c3)s2)CCN1 | 16.2
CCn1c(-c2nonc2N)nc2c(-c3cccc(NC(=O)Nc4cccc(Cl)c4)c3)ncc(OCCCN)c21 | 17.6
O=C(NCC1Cc2cc(Oc3ccccc3)ccc2O1)c1ccc([N+](=O)[O-])o1 (stereo not given) | 17.9
CC(C)c1ccc(CN2CCC(NC(=O)c3ccc(-c4cccc(Cl)c4)s3)CC2)cc1 | 12.1
Cc1cc(N[C@@H](Cc2ccccc2)C(=O)NCCc2ccccc2)nc(NCC2CCCCC2)n1 | 11.4
COc1ccc(CNC(=O)c2cnc3c(O)cccc3c2Nc2cccc(NC(=O)c3ccc(F)cc3)c2)cc1 | 6.98
CS(=O)(=O)NCCCNCc1ccc(-c2ccc(-c3nc4cc(F)ccc4[nH]3)cc2)cc1 | 5.94

Structure (SMILES) | IFI [%]
COc1cc(C(=O)N2CCOC(CCN3CCC[C@H]3C(=O)Nc3ccccc3)(c3ccc(Cl)c(Cl)c3)C2)cc(OC)c1OC (stereo not given in full) | 4.83
CC(C)N1CCN(C(CN2CCN(CCCOc3cccc(F)c3)CC2)c2ccc(F)cc2)CC1 (stereo not given) | 6.2
COc1cc(NC(=O)Nc2ccc([N+](=O)[O-])cc2OC)c(OC)cc1Cl | 1.83
CCCCCCSc1nnc(COc2cccc3ccccc23)n1-c1ccc(OC)cc1 | 5.43
C[C@H](Cc1ccc(CCc2ccc(C[C@@H](C)NC[C@H](O)c3cccc(Cl)c3)cc2)cc1)NC[C@H](O)c1cccc(Cl)c1 | 21.6
c1ccc2c(NCCCCCCNc3ccnc4ccccc34)ccnc2c1 | 4.55
Cc1ccc(NC(=O)Nc2ccc(Cl)cc2)cc1-c1ccc(C(=O)Nc2ccncc2)cc1 | 21.1
CCn1c(-c2nonc2N)nc2c(Cl)ncc(O[C@H](CCN)c3ccccc3F)c21 | 23.1
Cc1cc(N[C@@H](Cc2ccccc2)C(=O)NC2CCCC2)nc(NCC2CCCCC2)n1 | 26.2
CC(C)(C)CCN1CCC(NC(=O)c2ccc(-c3cccc(C(F)(F)F)c3)s2)CC1 | 15.8
CC1(C(=O)Nc2ccc([N+](=O)[O-])cc2O)CC2c3ccccc3C1c1ccccc12 (stereo not given) | 17.4
C[C@H](Cc1ccc(Oc2ccc(C[C@@H](C)NC[C@H](O)c3cccc(Cl)c3)cc2)cc1)NC[C@H](O)c1cccc(Cl)c1 | 20.8
Nc1ccc2[nH]cc(C3CCN(CCC4CCN(C(=O)/C=C/c5ccc(Cl)c(Cl)c5)CC4)CC3)c2n1 | 8.76
NC1CCCN(Cc2cccc(-c3ccc(-c4nc5cc(C(F)(F)F)ccc5[nH]4)cc3)c2)C1 (stereo not given) | 5.63
NS(=O)(=O)c1cccc(-c2ccc3ncc(N4CCOCC4)nc3c2)c1 | 3.7
O=C(Nc1cccc(C(F)(F)F)c1)c1cccc2nc(C(F)(F)F)[nH]c12 | 16.4
CN(C)CCOc1ccc2c(=O)cc(CCc3cccc(F)c3F)n(CC(=O)N(C)Cc3ccc(-c4ccc(C(F)(F)F)cc4)cc3)c2c1 | 2.92
COc1cc2ccccc2c(CNCCCCCCNCc2c(OC)c(OC)cc3ccccc23)c1OC | 12.1
CC(C)(C)c1ccc(C(=O)Nc2ccc3nc4c(c(N)c3c2)CCCC4)cc1 | 4.9
Clc1ccc(CNc2ccnc(NCc3cccnc3N3CCCC3)n2)c(Cl)c1 | 16.7
CN(C)/C(=N/C(=N)Nc1ccc(Cl)cc1)NCCCCCCN/C(=N\C(=N)Nc1ccc(Cl)cc1)N(C)C | 8.89
COc1cccc2c(N/N=C/c3ccccc3[N+](=O)[O-])ccnc12 | 3.62
